Unmarked numbers belong to inactive results. The rule behind the calls is not given here.
Each molecule was assayed against Pantothenate synthetase (Mycobacterium tuberculosis (strain ATCC 25618 / H37Rv)) (UniProt P9WIL5) (assay: Recombinant Mtb pantothenate synthetase (PanC) inhibitors, coupled enzyme, confirmatory (AID 375;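 note: 0% = full reaction with vehicle and 100% = no enzyme background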)). Settings: coupled enzyme assay; at 10 µM, active compounds read high.
Sequence of Pantothenate synthetase (Mycobacterium tuberculosis (strain ATCC 25618 / H37Rv)) (P9WIL5 whole entry, looked up): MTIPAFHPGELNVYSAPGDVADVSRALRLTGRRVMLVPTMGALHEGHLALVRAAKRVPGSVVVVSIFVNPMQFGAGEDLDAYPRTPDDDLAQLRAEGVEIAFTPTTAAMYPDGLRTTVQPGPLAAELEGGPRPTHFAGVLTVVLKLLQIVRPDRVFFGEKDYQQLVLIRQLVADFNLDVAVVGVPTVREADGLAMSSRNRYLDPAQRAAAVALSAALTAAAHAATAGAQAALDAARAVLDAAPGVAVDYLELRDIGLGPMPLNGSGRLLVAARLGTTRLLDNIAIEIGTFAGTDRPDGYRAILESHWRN
`COc1ccc2c(c1OC)C(=O)O[C@@H]2[C@H]1c2c(cc3c(c2OC)OCO3)CCN1C` was tested, and the inhibition was 0%.
`CSc1ccccc1C(=O)NC1CC2CCC1C2` (stereo not given) was tested, and the inhibition was 0%.
Molecule `Cc1cc2c(=O)n(Cc3ccco3)c(SCC(=O)NCc3ccco3)nc2s1` has an inhibition of 3%.
With `O=S1(=O)CCN2C(=N1)SC1=C2CCN(Cc2ccccc2)C1` the inhibition was 2%.
`O=C(CSc1nc2cc(S(=O)(=O)N3CCOCC3)ccc2o1)NC1CCCc2ccccc21` (stereo not given) showed an inhibition of 0%.
`CCCCCn1c(CN2CCN(c3cccc(Cl)c3)CC2)nc2c1c(=O)n(C)c(=O)n2C` was tested, and the inhibition was 0%.
With `Cc1cn2c(-c3ccc(Cl)cc3)nnc2s1` the inhibition was 0%.
`Cc1cccc(C(=O)O)c1NC(=O)c1ccc(F)cc1` showed an inhibition of 1%.
`CCOC(=O)N1CCN(c2cc(=O)n(-c3ccc(OCC)cc3)c(=O)[nH]2)CC1` gave an inhibition of 5%.
`CCOC(=O)c1nnc2cc(-c3ccc(Br)cc3)nn2c1C` gave an inhibition of 0%.
`CCOC(=O)CSc1nnc(-c2cccnc2)n1Cc1ccccc1` showed an inhibition of 0%.
Work on `CCOC(=O)c1sc2nc(NC(=O)COc3ccccc3)sc2c1C` yielded an inhibition of 0%.
With `Cc1ccc(S(=O)(=O)N2CCN(C(=O)CN3CCOCC3)C2C(C)C)cc1` (stereo not given) the inhibition was 0%.
`CCn1c(NC(=O)c2cccc(Cn3cc(Cl)cn3)c2)nc2ccccc21` gave an inhibition of 0%.
Molecule `CCOC(=O)c1ccc(NC(=O)CCc2nc(-c3ccc(C)cc3)no2)cc1` has an inhibition of 0%.
In the case of `N#Cc1ccc(CSc2nnc(-c3cnccn3)o2)cc1`, the inhibition is reported as 5%.
For `Cc1ccc(S(=O)(=O)NCC(=O)N(CC(=O)NC2CCCCC2)Cc2ccco2)cc1`, the inhibition was 11%.
`Cc1ccc(C)c(-n2c(CNC(=O)c3ccco3)nnc2SCC(=O)Nc2nnc(C)s2)c1` gave an inhibition of 0%.
In the case of `OCCn1c(-c2ccc3c(c2)OCO3)csc1=Nc1ccccc1`, the inhibition is reported as 1%.
With `Cc1cccc(-n2ncc3c(NCCCn4ccnc4)ncnc32)c1` the inhibition was 4%.
Molecule `CCOc1ccc(NC(=O)C2CC(=O)N(CC)C(=Nc3ccc4c(c3)OCO4)S2)cc1` (stereo not given) has an inhibition of 3%.
Molecule `CCc1ccc(NS(=O)(=O)c2cccs2)cc1` has an inhibition of 0%.
Work on `COc1ccc(CCNc2oc(COc3ccccc3Cl)nc2C#N)cc1OC` yielded an inhibition of 3%.
`COc1ccc2c(c1)CCc1c(C(=O)N3CCCc4ccccc43)noc1-2` gave an inhibition of 4%.
`CC(C)NC(=O)c1ccccc1NC(=O)c1ccccc1N(C)S(C)(=O)=O` showed an inhibition of 4%.
For `CC(C)OCCCNC(=O)c1cc2c(s1)CS(=O)(=O)C2`, the inhibition was 0%.
`COc1ccccc1Nc1nc(N)nc(CN2CCN(c3ccccc3F)CC2)n1` showed an inhibition of 0%.
`CN(C)c1cccc(C(=O)OCC(=O)NCc2ccco2)c1` was tested, and the inhibition was 0%.
Molecule `CCC(NS(=O)(=O)c1ccc(C)cc1)C(=O)N1CCC2(O)CCCCC2C1` (stereo not given) has an inhibition of 6%.
`O=S(=O)(NCc1cn2ccsc2n1)c1ccc2c(c1)OCCO2` gave an inhibition of 0%.
With `O=C(O)CCCCCNc1nc(=S)[nH]c2ccccc12` the inhibition was 0%.
`Cc1ccc(S(=O)(=O)N2CCCC(C(=O)NC3=NCCS3)C2)cc1` (stereo not given) showed an inhibition of 12%.
`CCn1c(C(=O)N2CCCC(C(=O)O)C2)cc2sccc21` (stereo not given) gave an inhibition of 11%.
`CC(C)CN(C(=O)COC(=O)Cc1n[nH]c(=O)c2ccccc12)C1CCS(=O)(=O)C1` (stereo not given) gave an inhibition of 2%.
`CC1CCC(C(=O)NC(C(=O)NCCN2CCC(C)CC2)C(C)C)CC1` (stereo not given) showed an inhibition of 0%.
`CCOC(=O)C1CCN(Cc2c(O)ccc3ccccc23)CC1` gave an inhibition of 1%.
`O=C(Cn1c(=O)[nH]c2ccsc2c1=O)NC1CCCCCC1` was tested, and the inhibition was 7%.
With `O=C1C2C3C=CC(C3)C2C(=O)N1Cc1ccccc1` (stereo not given) the inhibition was 6%.
For `O=C1c2cccnc2C(O)N1Cc1ccc(F)cc1` (stereo not given), the inhibition was 9%.
Molecule `CCSc1nnc(NC(=O)CCNS(=O)(=O)c2cc(Br)cnc2N)s1` has an inhibition of 3%.
